A short description of experiment [1]: StAR promoter reporter inhibitors, counter-screen for LRH-1 inverse agonist project, cell-based, luminescence, high throughput (AID 651611; in the data active means inhibition above about 28%). As to conditions: StAR promoter luciferase reporter counterscreen, at 3.6 µM, hits give high values. On the technique in general: Counterscreens check selectivity or assay interference.
In experiment [2] the target is Nuclear receptor subfamily 5 group A member 2 (Homo sapiens) (UniProt O00482). Description: NR5A2 activity suppression in reporter cells – cell-based, luminescence, confirmation (AID 651613).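 Further: HEK293T cells co-transfected with LRH-1 and StAR promoter luciferase reporter; 0% = vehicle wells and 100% = parental cells lacking receptor.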 As to conditions: cell-based LRH-1 luciferase reporter, inverse agonism; at 3.6 µM; hits give high values. Background: In a reporter assay the amount or activity of a reporter protein is the signal.

Experiment [3] concerns the target Steroidogenic factor 1 (Homo sapiens) (UniProt Q13285). Description: inverse agonism at SF1 nuclear receptor – cell-based, luminescence, high throughput, counter-screen for LRH-1 inverse agonist project (AID 651614; in the data active means inhibition above about 44%;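 further: cells cotransfected with StAR promoter reporter and SF1 expression vector; 0% = vehicle on cells with receptor and 100% = vehicle on cells lacking receptor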). As to conditions: cell-based SF1 luciferase reporter, at 3.6 µM, hits give high values.
A short description of experiment [4]: compounds suppressing VP16-driven luciferase signal – cell-based, luminescence, high throughput, counter-screen for LRH-1 inverse agonist project (AID 651615; in the data active means inhibition above about 33%). As to conditions: Gal4-VP16 luciferase reporter cells, at 3.6 µM, hits give high values.

Broadly, the inhibition is the change of the read-out against control, counted positive when it falls.

Values without a mark were called inactive. The source made the active and inactive calls. Unless noted, no stated cut-off is given here; in the data, active means inhibition above about 42%; inactive means the rest.

Chain of Steroidogenic factor 1 (Homo sapiens) (Q13285 whole entry, looked up, the tested form may be a part): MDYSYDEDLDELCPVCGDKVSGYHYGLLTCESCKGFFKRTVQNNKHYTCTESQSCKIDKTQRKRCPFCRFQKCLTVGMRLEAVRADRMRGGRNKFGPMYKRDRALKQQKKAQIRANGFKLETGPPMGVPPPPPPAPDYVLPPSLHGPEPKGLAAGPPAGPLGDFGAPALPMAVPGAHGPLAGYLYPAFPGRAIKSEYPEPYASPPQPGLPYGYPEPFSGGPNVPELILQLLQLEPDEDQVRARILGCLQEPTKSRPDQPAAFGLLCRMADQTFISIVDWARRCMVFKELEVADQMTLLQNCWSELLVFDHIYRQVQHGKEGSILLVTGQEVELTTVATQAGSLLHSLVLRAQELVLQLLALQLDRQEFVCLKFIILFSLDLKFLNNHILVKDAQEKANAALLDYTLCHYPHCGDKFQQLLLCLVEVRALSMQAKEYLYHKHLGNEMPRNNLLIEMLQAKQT
Chain of Nuclear receptor subfamily 5 group A member 2 (Homo sapiens) (O00482 whole entry, looked up): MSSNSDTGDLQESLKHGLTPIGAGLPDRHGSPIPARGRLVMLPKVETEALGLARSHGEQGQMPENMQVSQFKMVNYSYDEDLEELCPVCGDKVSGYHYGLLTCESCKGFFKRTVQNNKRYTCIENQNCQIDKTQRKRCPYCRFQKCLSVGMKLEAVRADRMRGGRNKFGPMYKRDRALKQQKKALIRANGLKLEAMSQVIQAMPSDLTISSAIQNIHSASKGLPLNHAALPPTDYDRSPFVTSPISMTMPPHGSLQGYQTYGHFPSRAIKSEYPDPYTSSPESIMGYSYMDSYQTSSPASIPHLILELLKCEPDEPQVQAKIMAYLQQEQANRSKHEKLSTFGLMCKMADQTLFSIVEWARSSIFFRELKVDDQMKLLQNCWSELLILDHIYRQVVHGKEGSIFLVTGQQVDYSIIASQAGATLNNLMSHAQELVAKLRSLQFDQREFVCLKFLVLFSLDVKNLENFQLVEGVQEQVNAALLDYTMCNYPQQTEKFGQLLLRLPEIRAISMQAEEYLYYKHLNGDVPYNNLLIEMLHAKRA

Regarding `CCOc1ccc(CCNC(=O)COC(=O)c2ccc(F)c(S(=O)(=O)N3CCOCC3)c2)cc1OCC`, the inhibition in experiment [1] was 10.3%; in experiment [2], 61.8% (active); in experiment [3] it was 61.6% (active); in experiment [4], -3.82%.
Regarding `CC(=O)Nc1ccc(-c2c(C)cc3oc(=O)cc(-c4ccccc4)c3c2C)cc1`, the inhibition in experiment [1] is 15.9%; in experiment [2], 57.9% (active); in experiment [3], 58.9% (active); in experiment [4] it was -2.96%.
On to `CC(C)OC(=O)C(=O)NNc1ccccc1`, for which the inhibition was 12.3% in experiment [1], 12.2% in experiment [2], 4.1% in experiment [3] and 11.9% in experiment [4].
With `CC1(c2ccc3ccccc3c2)NC(=O)N(CC(=O)N2CCN(Cc3ccc(C#N)cc3)CC2)C1=O` (stereo not drawn), the inhibition was 32.1% (active) in experiment [1], 66.1% (active) in experiment [2], 62.4% (active) in experiment [3] and 53.5% (active) in experiment [4].
`CC(=O)Nc1ccc2nc(NC(=O)c3ccc([N+](=O)[O-])o3)sc2c1`: the inhibition in experiment [1] is 1.53%; in experiment [2] it was 53.5% (active); in experiment [3], 55.8% (active); in experiment [4] it was -32.4%.
For `O=C(N/N=C/c1ccc([N+](=O)[O-])o1)c1ccc2c(c1)OCO2`, the inhibition is 37.2% (active) in experiment [1], 78.3% (active) in experiment [2], 91.2% (active) in experiment [3] and -5.58% in experiment [4].
For `CN1CCN(c2ccccc2NC(=O)c2ccc(-c3cccc([N+](=O)[O-])c3)o2)CC1`, the inhibition in experiment [1] is 11.9%; in experiment [2], 42.9% (active); in experiment [3], 49.6% (active); in experiment [4] it was 2.32%.
Turning to `Cc1ccc(S(=O)(=O)NCc2ccncc2)cc1`, the inhibition in experiment [1] was 5.31%; in experiment [2], 54.7% (active); in experiment [3], 43% (active); in experiment [4], 48.7% (active).
The like results for `CC(=O)N1CCc2c(sc(NC(=O)CCS(=O)(=O)c3ccccc3)c2C#N)C1` were, in that order, -5.27%, 60.1% (active), 55.1% (active) and -11%.
In the same order, the values of `CCOc1ccc(NC(=O)COC(=O)c2ccc3c(c2)OCCO3)cc1` are 14%, 57.6% (active), 51.9% (active) and -12.9%.
For `OC(c1ccc2ccccc2n1)c1c(Cl)cccc1Cl` (stereo not drawn), the inhibition is 12.8% in experiment [1], 42.7% (active) in experiment [2], 41.4% in experiment [3] and 17.8% in experiment [4].
As for `Oc1[nH]c2ccccc2c1N=NC(=S)N1CCOCC1`, the inhibition in experiment [1] was 74.8% (active); in experiment [2], 78.3% (active); in experiment [3], 80% (active); in experiment [4], 55.2% (active).
As for `CN(CCc1ccccc1)C(=O)c1ccc(NC(=O)Cc2ccc(NC(=O)C3CCCN(C(=O)CCc4ccccc4)C3)cc2)cc1` (stereo not drawn), the inhibition in experiment [1] is 30.9% (active); in experiment [2], 62.4% (active); in experiment [3], 64.5% (active); in experiment [4], 59.8% (active).
As to `Cc1nn(CC(=O)Nc2ccc3c(c2)OCCO3)c(C)c1[N+](=O)[O-]`, the inhibition is 11.2% in experiment [1], 62.3% (active) in experiment [2], 51.6% (active) in experiment [3] and 10.4% in experiment [4].
The like results for `Cc1cc(Br)ccc1NC(=O)CN1C(=O)C2CC=CCC2C1=O` (stereo not drawn) were, in that order, 7.07%, 61.7% (active), 44.1% (active) and -7.81%.
For the compound `CC(=O)C1=C(c2cccc([N+](=O)[O-])c2)N(C(C)=O)n2c(C)nnc2S1`, the inhibition in experiment [1] is 5.25%; in experiment [2], 58.4% (active); in experiment [3] it was 50.3% (active); in experiment [4] it was -4.12%.
Take `CC(/C=C(\NC(=O)c1ccccc1)C(=O)N=Nc1c(O)[nH]c2ccc(C)cc12)=C\c1ccccc1`: the inhibition is 34.2% (active) in experiment [1], 31.7% in experiment [2], 30.2% in experiment [3] and 14.1% in experiment [4].
Take `O=C(COC(=O)C1CCCCC1)NCCc1ccccc1`: the inhibition in experiment [1] was 3.93%; in experiment [2] it was 50.9% (active); in experiment [3], 41.5%; in experiment [4] it was -5.95%.
For `COCCNc1ccc([N+](=O)[O-])cc1C(=O)NC1CCCc2ccccc21` (stereo not drawn), the inhibition was 4.6% in experiment [1], 54.7% (active) in experiment [2], 53.5% (active) in experiment [3] and 12.8% in experiment [4].
In the same order, the values of `Cc1nc2ccccc2n1Cc1ccc(Cl)cc1` are 8.73%, 56.1% (active), 54.1% (active) and 47% (active).
On to `Cc1nnc(SCC(=O)Nc2ccc(N3CCN(S(C)(=O)=O)CC3)cc2)o1`, for which the inhibition in experiment [1] is -2.52%; in experiment [2], 50.8% (active); in experiment [3], 50.2% (active); in experiment [4] it was -9.83%.
Consider `CCC(c1nnnn1-c1c(C)cccc1C)N1CCN(c2ccc(C(F)(F)F)cc2[N+](=O)[O-])CC1` (stereo not drawn), for which the inhibition was 7.27% in experiment [1], 18.6% in experiment [2], 5.25% in experiment [3] and 10% in experiment [4].
In the same order, the values of `COc1cc(NC(=O)c2ccc([N+](=O)[O-])o2)ccc1NC(=O)c1ccco1` are 28.8% (active), 62.5% (active), 67% (active) and -17.9%.
The like results for `CC(=O)Oc1ccc(N(C(C)=O)S(=O)(=O)c2ccccc2)c2ccccc12` were, in that order, 13%, 31.6%, 34.9% and -3.17%.
Turning to `CCOCC(=O)Nc1ccc([N+](=O)[O-])cc1C`, the inhibition in experiment [1] is 9%; in experiment [2] it was 59.1% (active); in experiment [3], 57.7% (active); in experiment [4] it was 4.94%.
Turning to `O=C(COC(=O)CCN1C(=O)C2CC=CCC2C1=O)NCCc1ccc(F)cc1` (stereo not drawn), the inhibition in experiment [1] is 7.75%; in experiment [2] it was 63.2% (active); in experiment [3], 55% (active); in experiment [4], -1.34%.
For the compound `O=C(CN1C(=O)C(c2ccc(F)cc2)=NC12CCCC2)Nc1ccc(F)cc1`, the inhibition in experiment [1] was 23.4%; in experiment [2] it was 52.2% (active); in experiment [3] it was 49.4% (active); in experiment [4], 38.4% (active).
In the case of `Cn1c2c(c(=O)n(C)c1=O)C(C(F)(F)F)(C(F)(F)F)N=C(CCC1CCCCC1)N2`, the inhibition is 29.6% (active) in experiment [1], 41.9% (active) in experiment [2], 49.6% (active) in experiment [3] and 41.1% (active) in experiment [4].
In the case of `COC(=O)c1c(NC(=O)c2cccc(N3C(=O)CCC3=O)c2)sc2c1CCN(C(C)=O)C2`, the inhibition was 19.6% in experiment [1], 65.5% (active) in experiment [2], 49.8% (active) in experiment [3] and -30.4% in experiment [4].
In the case of `Cc1cccc(-n2ncc3c2CCCC3NC(=O)C2(C(N)=O)CC2)c1C` (stereo not drawn), the inhibition is 16.4% in experiment [1], 55% (active) in experiment [2], 48.4% (active) in experiment [3] and 50% (active) in experiment [4].
Consider `COc1ccc(OCCNC(=O)c2ccccc2OCC(=O)Nc2ccc(NC(C)=O)cc2)cc1`, for which the inhibition was 16% in experiment [1], 49.8% (active) in experiment [2], 52.4% (active) in experiment [3] and 0% in experiment [4].
For the compound `O=C(c1c(F)c(F)c(F)c(F)c1F)N1CCN(c2cccc(C(F)(F)F)c2)CC1`, the inhibition in experiment [1] is 7.83%; in experiment [2] it was 49.5% (active); in experiment [3] it was 44% (active); in experiment [4], 11.4%.
On to `CC(=O)Oc1ccc2oc(=O)c3c(c2c1)CCCN3C(=O)CN1CCN(c2ncccn2)CC1`, for which the inhibition in experiment [1] is 12.8%; in experiment [2], 58% (active); in experiment [3], 66.4% (active); in experiment [4], -13.8%.
The like results for `Cc1ccccc1N=C1NC(=O)/C(=C/c2cccnc2)S1` were, in that order, 13.1%, 39.8%, 40.2% and 8.55%.
On to `CC(O)(c1ccc(F)c(F)c1)c1nc(-c2ccc(S(C)(=O)=O)cc2)cs1` (stereo not drawn), for which the inhibition was 3.51% in experiment [1], 53.5% (active) in experiment [2], 49.5% (active) in experiment [3] and -2.47% in experiment [4].
The like results for `COc1ccc(NC(=O)COc2ccc(N(C)S(=O)(=O)c3ccc(Cl)cc3)cc2)cc1OC` were, in that order, 18.5%, 67.1% (active), 51.7% (active) and 51.1% (active).
The like results for `O=[N+]([O-])c1cnccc1Nc1ccc(Cl)cc1` were, in that order, 15.6%, 64.1% (active), 60.5% (active) and 18.9%.
The like results for `O=C(Nc1nc2c(Cl)cccc2s1)c1ccc([N+](=O)[O-])o1` were, in that order, 10.3%, 65.3% (active), 62.2% (active) and -6.76%.
Take `CC(=O)Nc1ccc(NC(=O)CSc2ccc(-c3ccc(-n4ccnc4)cc3)nn2)cc1`: the inhibition is 9.71% in experiment [1], 52% (active) in experiment [2], 53% (active) in experiment [3] and -5.42% in experiment [4].
Take `COc1ccc(NC(=O)CSc2ccc3c(c2)OCCO3)cc1`: the inhibition in experiment [1] was 2.27%; in experiment [2], 63.5% (active); in experiment [3], 56.7% (active); in experiment [4] it was -4.1%.
The like results for `Clc1ccccc1-c1nnc2sc(-c3ccc(Br)o3)nn12` were, in that order, 5.07%, 43.5% (active), 54.5% (active) and -2.86%.
For the compound `COc1ccc(NC(=O)CN2C(=O)C(C)SC(C)C2=O)c(OC)c1` (stereo not drawn), the inhibition in experiment [1] is 4.55%; in experiment [2] it was 44% (active); in experiment [3], 49% (active); in experiment [4] it was 11.3%.
Consider `CCCCCc1ccc(OCCCC[n+]2ccc(C)cc2)c(CCCCC)c1`, for which the inhibition in experiment [1] is 21.4%; in experiment [2], 42.3% (active); in experiment [3], 45.7% (active); in experiment [4] it was 45.6% (active).
In the same order, the values of `S=C(NCCc1ccccc1)Nc1cccc2cnccc12` are -5.25%, 45.1% (active), 47.5% (active) and 42.3% (active).
For the compound `O=C(c1ccoc1)N1CCN(c2cc(-c3ccco3)nc3cc(-c4ccccc4)nn23)CC1`, the inhibition in experiment [1] is 46.1% (active); in experiment [2], 50.1% (active); in experiment [3], 48% (active); in experiment [4], 19.7%.
The like results for `CC1CCC2(CC1)NC(=O)N(CC(=O)Nc1ccc(N3CCOCC3)cc1)C2=O` (stereo not drawn) were, in that order, 11.8%, 45.8% (active), 37.4% and -8.77%.
Take `CCOc1ccc(CCNC(=O)COC(=O)c2cc(=O)[nH]c3ccccc23)cc1OCC`: the inhibition is 8.79% in experiment [1], 53.2% (active) in experiment [2], 53.2% (active) in experiment [3] and -8.43% in experiment [4].
As for `O=C(COc1ccc2c(-c3ccccc3)cc(=O)oc2c1)NCCCn1ccnc1`, the inhibition in experiment [1] is 9.33%; in experiment [2], 36.4%; in experiment [3] it was 39%; in experiment [4], -19.5%.
In the same order, the values of `O=C(O)c1c[nH]c2c([N+](=O)[O-])cccc2c1=O` are 10.4%, 35.2%, 29.6% and 5.89%.
In the case of `Cc1cc2oc(=O)cc(-c3ccccc3)c2c(C)c1-c1ccc(C#N)cc1`, the inhibition in experiment [1] is 4.09%; in experiment [2], 69% (active); in experiment [3], 62.7% (active); in experiment [4] it was 13.8%.
In the same order, the values of `COc1cccc(C(=O)N/N=C2/SCC(=O)N2CCc2ccc(OC)c(OC)c2)c1` are 10.8%, 31.3%, 36.8% and -5.38%.
Regarding `CN(C)c1ccc(S(=O)(=O)N2CCCCC2)cc1NC(=O)CCNC(=O)c1ccc(Cl)cc1`, the inhibition in experiment [1] was 6.54%; in experiment [2] it was 3.72%; in experiment [3] it was 1.24%; in experiment [4] it was -0.3%.

For the origin of these results see PubChem BioAssay.
